Only some compounds are listed: those with a hit (about 19% of all), similar ones and a draw of the others.
DT40 TDP1 no CPT: qHTS for Inhibitors of human tyrosyl-DNA phosphodiesterase 1 (TDP1): qHTS in cells in absence of CPT. Potency, µM (highest dose often 46.2 µM), hits mostly inhibitors. actives 15% (n = 420,000). DT40 Tdp1-/- hTDP1 cells, no CPT, ATP luminescence, 48 h; note: nearly all actives have a fitted effect of over 55% in size
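Camptothecin absent (DMSO only). Human TDP1-complemented DT40 knockout cells, 400 cells/well, 37 °C for minimum 48 hr; ATP measured via CellTiter-Glo, 30 min dark incubation, luminescence.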
DT40 TDP1 CPT: qHTS for Inhibitors of human tyrosyl-DNA phosphodiesterase 1 (TDP1): qHTS in cells in presence of CPT; Potency, µM (series often up to 46.2 µM), hits mostly inhibitors; actives 12% (n = 420,000); chicken DT40 Tdp1-/-;hTDP1 cells + 20 nM CPT, ATP luminescence, 48 h; note: nearly all actives have a fitted effect of over 55% in size
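Chicken DT40 Tdp1-/- cells stably complemented with human TDP1 were seeded at 400 cells/well in medium containing 20 nM camptothecin, exposed to pin-transferred compounds, and grown at 37 °C for at least 48 hr. Viability was read as ATP luminescence.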
HT1080NT lethal: qHTS for induction of synthetic lethality in tumor cells producing 2HG: qHTS for the HT-1080-NT fibrosarcoma cell line | HT-1080-NT fibrosarcoma viability, CellTiter-Glo ATP luminescence, 48 h | Potency, µM (series often up to 46.1 µM), actives largely listed as cytotoxic | actives 1.6% (n = 360,000);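 note: NT is the 2HG producing partner of a matched IDH1 knockdown line; nearly all actives have a fitted effect of over 55% in size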
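Fibrosarcoma NT cells, 750 per well in 5% FBS RPMI, were exposed to compound for 48 hours. Viability: CellTiter-Glo luminescence.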
IL-1B inflam inh: qHTS for Inhibitors of Inflammasome Signaling: IL-1-beta AlphaLISA Primary Screen; THP-1 LPS/ATP IL-1B secretion, AlphaLISA, 16 h; hits give low values; activity change, % at 57.5 µM; actives 4.7% (n = 360,000); in the data active = activity change below about -50%; inconclusive = mostly about -30% to -49%
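THP-1 cells pretreated 1 hr with compounds (up to 57.5 uM final), then stimulated with LPS (250 ng/mL final) plus ATP (1.25 mM final); secreted IL-1B measured by AlphaLISA after 16 hr, decreased signal indicating inhibition.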
HT1080 IDH1KD tx: qHTS for induction of synthetic lethality in tumor cells producing 2HG: qHTS for the HT-1080-IDH1KD cell line; AID 686971, 2013; HT-1080 IDH1 knockdown viability, ATP luminescence, 48 h; Potency, µM (doses to about 46.1 µM), usual class: cytotoxic; actives 2% (n = 360,000)
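Knockdown cells (IDH1KD HT-1080) received compounds 2 h after plating at 750 cells/well and were kept 48 h at 37 °C in 5% FBS RPMI. A CellTiter-Glo luminescence read gave % activity for curve fitting.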
Of the large screens only hits and unclear results are named; the others gave an inactive call. Unless noted, calls come from the whole dose curve; as a rule, active = well fitted curve in the direction sought with a large enough effect; inconclusive = small, poorly fitted or top-dose-only effect, or another doubt; inactive = no such curve, though single readings can be large; an effect the other way counts as inactive or inconclusive.

C/C(N)=C(/C#N)C(=O)CN1C(=O)NC(Cc2c[nH]c3ccccc23)C1=O (centres undefined)	none
Cc1ccc(SCc2nc(-c3ccccc3)no2)cc1	none
Cc1ccccc1-c1ccc(C(=O)Nc2cccc(F)c2)o1	DT40 TDP1 no CPT 21µM, DT40 TDP1 CPT inconclusive, IL-1B inflam inh inconclusive
Cc1ccc([C@@H]2CC=C(C(=O)O)[C@H](c3cccc(F)c3)N2S(=O)(=O)c2ccccc2C)cc1	none
O=c1cc(CN2CCN(C/C=C/c3ccccc3)CC2)c2cc(O)c(-c3ccccc3)cc2o1	DT40 TDP1 no CPT 18.4µM, DT40 TDP1 CPT 18.4µM, IL-1B inflam inh inconclusive
Cc1cnc(C=O)c2cccc([N+](=O)[O-])c12	DT40 TDP1 no CPT 3.7µM, DT40 TDP1 CPT 5.8µM, IL-1B inflam inh inconclusive, HT1080 IDH1KD tx inconclusive
O=C(Nc1ccccc1)c1cccc(N2C(=O)C3C4CC(C(Br)C4Br)C3C2=O)c1 (centres undefined)	none
Brc1ccccc1Cn1cnc2ccccc21	DT40 TDP1 no CPT 21µM, DT40 TDP1 CPT inconclusive
O=C1/C(=C/c2ccncc2)CCc2ccccc21	DT40 TDP1 no CPT 23µM, DT40 TDP1 CPT inconclusive, IL-1B inflam inh -102, HT1080 IDH1KD tx inconclusive
COc1cc(/C=C/C(=O)Nc2ccc(OC)c(S(=O)(=O)N3CCOCC3)c2)ccc1OC(F)F	DT40 TDP1 no CPT 16µM, DT40 TDP1 CPT 18µM, HT1080 IDH1KD tx inconclusive
COc1cc(-c2c(CCO)sc3ccccc23)cc(OC)c1OC	DT40 TDP1 no CPT 6.5µM, DT40 TDP1 CPT 6.5µM, HT1080NT lethal inconclusive, HT1080 IDH1KD tx inconclusive
COc1ccc(/C=C/C(=O)Nc2ccccc2F)cc1S(=O)(=O)N1CCOCC1	DT40 TDP1 CPT inconclusive, IL-1B inflam inh -88
O=C(c1ccc2nc(Cc3cccc(Cl)c3)oc2c1)N1CCC[C@H]1CO	none
COc1cccc(NC(=O)CN2C(=O)CSc3ccc(S(=O)(=O)N4CCC(C)CC4)cc32)c1	DT40 TDP1 no CPT inconclusive, DT40 TDP1 CPT inconclusive, IL-1B inflam inh -89, HT1080 IDH1KD tx inconclusive
NC1=NC[C@H](c2ccccc2)N1CCc1cccc(F)c1	DT40 TDP1 no CPT 13µM, DT40 TDP1 CPT 16µM
CCC(C)c1ccccc1N1CC(C(=O)N2CCN(C(=O)c3ccco3)CC2)CC1=O (centres undefined)	none
CC(=O)Nc1ccc(Br)c2ccccc12	DT40 TDP1 no CPT inconclusive
O[C@@H]1CO[C@H]2[C@@H]1OC[C@@H]2O	none (no result: HT1080NT lethal, IL-1B inflam inh, HT1080 IDH1KD tx)
O=C(OCc1ccccc1)N1CCC2CC1c1ccc(N3CCNCC3)cc12 (centres undefined)	DT40 TDP1 no CPT 7.31µM, DT40 TDP1 CPT 9.2µM, HT1080NT lethal inconclusive
O=C(OCC(=O)N1CCC(Cc2ccccc2)CC1)c1ccccc1O	DT40 TDP1 no CPT 29.1µM, DT40 TDP1 CPT inconclusive
CC(=O)N1CCC[C@H]1C(=O)N1CCc2c(cnc(C)c2CNC(=O)/C=C/c2cccs2)C1	none (no result: HT1080NT lethal, IL-1B inflam inh, HT1080 IDH1KD tx)
O=C(NC1CCCC1)C(c1cccnc1)N(C(=O)c1csnn1)c1ccccc1Cl (centres undefined)	none
COc1ccccc1N(C)S(=O)(=O)c1ccc(C(=O)OCC(=O)N(C(C)C)C(C)C)cc1	none
Cc1cccc(-n2c(C)cc(C=C3C(=O)c4ccccc4C3=O)c2C)c1	DT40 TDP1 no CPT 13µM, DT40 TDP1 CPT inconclusive, IL-1B inflam inh -58
Cc1cccc(-c2cccc(NC(=O)C3CCCN(C(=O)c4cccnc4)C3)c2)c1 (centres undefined)	DT40 TDP1 no CPT 15µM, DT40 TDP1 CPT 18µM
O=c1c(O)c(-c2ccc(O)cc2)oc2cc(O)cc(O)c12	DT40 TDP1 no CPT inconclusive, DT40 TDP1 CPT inconclusive
O=C(CN1C(=O)C(=O)N(Cc2ccccc2)C1=O)Nc1cc(Cl)cc(Cl)c1	DT40 TDP1 no CPT inconclusive, DT40 TDP1 CPT inconclusive, HT1080NT lethal 23µM, HT1080 IDH1KD tx inconclusive
O=C1CC2(CCCCCC2)Oc2ccc(Cl)cc21	none
COC(=O)[C@]12CCCCC=C1N(Cc1ccccc1)C(=O)[C@H](CC(=O)NCc1cccs1)C2	DT40 TDP1 CPT inconclusive
CNc1nc(Cl)c(SC)c(NCc2cccc(OC)c2)n1	DT40 TDP1 no CPT 23.1µM, DT40 TDP1 CPT inconclusive
CC(Oc1ccc(C(=O)c2ccc(F)cc2)cc1)C(=O)N1CCOCC1 (centres undefined)	none
O=C(Nc1ccccc1N1CCN(C(=O)c2ccccc2)CC1)c1ccc(Cl)cc1	DT40 TDP1 no CPT 23µM, DT40 TDP1 CPT inconclusive, IL-1B inflam inh inconclusive
CCCCC(=O)Nc1ccc(C(N)=O)cc1	none
CC(=Nc1ccccc1)C1=C(O)C(Cc2ccccc2)NC1=O (centres undefined)	DT40 TDP1 no CPT 0.0058µM, DT40 TDP1 CPT 0.0116µM, HT1080NT lethal 0.581µM, HT1080 IDH1KD tx inconclusive

Screens (PubChem)
